Results reported in PubChem BioAssay AID488908 (National Center for Advancing Translational Sciences (NCATS), 2010).
Where “and” joins values, the source holds several entries; their conditions need not be identical. Equal entries are not always repeated. Inconclusive results are not listed. Unmarked numbers belong to inactive results. Calls of active or inactive are those of the source. Calls come from the whole dose curve; as a rule, active = well fitted inhibition curve with a large enough effect; inconclusive = small, poorly fitted or top-dose-only effect; inactive = flat fitted curve, though single readings scatter.

Experiment: Secondary Assay for lipid storage modulators: Cytotoxcity for probe SAR
Settings: Drosophila S3 cells viability, CellTiter-Glo luminescence, 24 h, with oleic acid added (1 µL, 400 µM); series mostly up to 46.1 µM; activity change, negative = cytotoxicity: at the top concentration
From the text: NIH Molecular Libraries Probe Production Centers Network [MLPCN] NIH Chemical Genomics Center [NCGC] MLPCN Grant: 1 R03 MH085686-01 Assay Submitter (PI): Beller, Mathias; Max-Planck-Institut fur Biophysikalische Chemie, Germany. NCGC Assay Overview: Storing lipids as a reservoir for energy or the anabolism of elementary metabolites is a common feature of probably all cells and is conserved from bacteria to humans. The universal cellular lipid storage organelle is the so-called lipid storage droplet (LD). Although ubiquitous, LDs share a simple structure composed of a hydrophobic core that harbors the storage lipids, which is shielded by a droplet-specific phospholipid monolayer to which proteins are attached. The current model of LD biogenesis involves an incorporation of the lipid core into the membrane leaflets of the endoplasmic reticulum (ER) followed by a subsequent budding-like maturation of a LD, which ultimately pinches off. Once released, LD volume can increase by localized lipogenesis or fusion of existing droplet. Storage lipids are re-mobilized enzymatically by lipase activity. Lipase regulation in the adipocyte is heavily studied and involves multiple components including catecholamine signaling, the LD-associated proteins Perilipin and comparative gene identification (CGI-58) and at least two lipases named hormone sensitive lipase (HSL) and adipocyte triglyceride lipase (ATGL). LD regulation outside of the adipocyte is poorly understood and only few components are known. However, there is an urgent need to learn more about ectopic fat depots as mislocalized storage of lipids, for example in the liver or muscle, is an eminent health problem associated with insulin resistance or the metabolic syndrome. We developed a laser-scanning cytometer assay to enable 1,536-well screening and combined the results of the small molecules screen with an RNAi database based on lipid storage. The compound was tested here for cytotoxcity using CellTiter-Glo.
Assay Protocol Summary: Cytotoxcity assay was performed with embryonic Drosophila S3 cells (Bloomington Drosophila Genomics Resource Center [DGRC]). We dispensed 4 uL of cells at 1.25 x 10^6 cells/mL into Greiner solid white 1,536-well plates with a bottle-valve solenoid-based dispenser (Aurora) to obtain 5,000 cells/well. A total of 23 nL of compound solution of different concentrations were transferred to the assay plates using a Kalypsys pin tool equipped with a 1,536-pin array containing 10-nL slotted pins (FP1S10, 0.457-mm diameter, 50.8 mm long; V&P Scientific). One microliter of oleic acid (400 uM) was added, and the plate was lidded with stainless steel rubber gasket lined lids containing pinholes. After 24 hrs of incubation at 24 degrees Celsius and 95% humidity, 4 uL of CellTiter-Glo (Promega) was added to the wells. Luminescence was detected on the Perkin Elmer ViewLux.

SMILES	activity change, negative = cytotoxicity	Potency
COc1cc(NC(=S)N2CCN(c3ccccn3)CC2)c(OC)cc1Cl	-8.95%	
COc1ccc(Cl)cc1NC(=S)N1CCN(c2ccccc2)CC1	-3.23%	
CCOc1ccc(CCNC(=O)C2=C(C)OCCO2)cc1OCC	-6.76%	
O=C(NCCc1ccc(O)c(O)c1)c1cc2sccc2[nH]1	0.525%	
CC(C)(C)OC(=O)NC1CCCc2c1cnn2-c1ccc(F)cc1F (stereo not given)		9.96 µM (active)
CCCn1c(-c2ccc(OC)cc2)cnc1SCC(=O)Nc1nc(C)c(C)s1	-22%	
CC(=O)NCc1ccc(-c2csc(NC(=O)Cc3cccs3)n2)cc1	-19.2%	
CCOC(=O)C1CCN(C(=O)CNC(=O)Nc2ccccc2Cl)CC1	2.28%	
COc1ccc(CCNC(=O)c2cc3sc(C)cc3n2C)cc1OC	-27.1%	
Cc1ccc(NC(=O)c2ccc(CN3CCN(C)CC3)cc2)cc1Nc1nc(-c2cccnc2)cs1	-27.6%	
CCOc1ccc(CCNC(=O)Cc2ccccc2)cc1OCC	-6.12%	
COc1cc(Nc2ncc(F)c(Nc3ccc4c(n3)NC(=O)C(C)(C)O4)n2)cc(OC)c1OC	-16.2%	
O=C(NC1CCCc2c1cnn2-c1ccc(F)cc1F)c1ccc(C2(C(F)(F)F)N=N2)cc1 (stereo not given)		3.97 µM (active)
COc1ccc(Cl)cc1NC(=S)N1CCN(c2cccc(Cl)c2)CC1	-16.8%	
CCOc1ccc(CCNC(=O)c2ccc(N3N=C(C)CC3=O)cc2)cc1OCC	-8.66%	
O=C(Cc1cccs1)Nc1nc(-c2ccc3c(c2)CCC3)cs1	-15.7%	
O=C(NC1CCCc2c1cnn2-c1ccc(F)cc1F)c1ccncc1 (stereo not given)		1.41 µM (active)
O=C(NC1CCCc2c1cnn2-c1ccc(F)cc1F)c1ccccn1 (stereo not given)		9.96 µM (active) and 8.88 µM (active)
O=C(CSc1nnc(NCc2ccccc2)s1)Nc1nc(-c2ccc(F)c(F)c2)cs1	-24.2%	
O=C(CSc1nnc(NCc2ccccc2)s1)Nc1nc(-c2cccc(Br)c2)cs1	-15.8%	

SMILES	activity change, negative = cytotoxicity	Potency
O=C(NCCc1ccc(O)c(O)c1)c1cc2sccc2n1Cc1ccccc1	-15%	
CCn1c(C(=O)NCCc2ccc(OC)c(OC)c2)cc2sc(Cl)cc21	-2.07% [at 30.7 µM]	
COc1ccc(Cl)cc1NC(=S)N1CCN(c2ccc(F)cc2)CC1	-5.01%	
COc1ccc(-c2csc(NC(=O)CSc3nnc(NC4CC4)s3)n2)cc1OC	-10.9%	
Cc1cc(SCc2sc(-c3ccc(C(F)(F)F)cc3)nc2C)ccc1OCC(=O)O	-12.1%	
CCOc1ccc(CCNC(=O)c2cccs2)cc1OCC	-23.7%	
COc1ccc(NC(=S)N2CCN(c3cccc(Cl)c3)CC2)c(OC)c1	-20.9%	
CN(C)Cc1ccc(-c2nc3cccc4c3n2CCNC4=O)cc1	-2.69%	
CCOC(=O)C1CCN(C(=O)C2(NC(=O)Nc3ccccc3Cl)CCCCC2)CC1	-10.2%	
CCOc1ccc(CCNC(=O)C2CCCCC2)cc1OCC	-18.7%	
O=C(NC1CCCc2c1cnn2-c1ccc(F)cc1F)c1cnccn1 (stereo not given)		3.97 µM (active)
CCOc1ccc(CCNC(C)=O)cc1OCC	-2.17%	
O=C(NC1CCCc2c1cnn2-c1ccc(F)cc1F)C1CCCCN1 (stereo not given)	-10.8%	
CCOC(=O)C1CCN(C(=O)C2(NC(=O)Nc3ccccc3Cl)CCC2)CC1	-4.57%	
COc1ccccc1NC(=S)N1CCN(c2cc(Cl)ccc2C)CC1	-8.23%	
O=C(c1cc2sccc2n1Cc1ccccc1)N(CCc1ccc(O)c(O)c1)Cc1ccccc1	-27.4%	
Cc1cccc(Nc2nnc(SCC(=O)Nc3nc(-c4ccc(F)cc4)cs3)s2)c1	-27.2%	
Cc1cn(-c2cc(NC(=O)c3ccc(C)c(Nc4nccc(-c5cccnc5)n4)c3)cc(C(F)(F)F)c2)cn1	-26%	
O=C(NC1CCCc2c1cnn2-c1ccccc1F)c1ccc2ncccc2c1 (stereo not given)		2.23 µM (active)
O=C(NCCc1ccc2c(c1)OCO2)c1cc2sccc2n1Cc1ccccc1	-17.2%	
